Experimental data from PubChem BioAssay (NCATS).
Records with an inconclusive call do not appear. A number with no mark means an inactive call. Activity calls are given as the source filed them. The call rests on the fitted dose curve; in most records, active means well fitted cell-killing curve with a large enough effect; inconclusive means small, poorly fitted or top-dose-only effect; inactive means flat fitted curve, though single readings scatter.

Test: Cellular viability qHTS for adrenocortical cancer (ACC) cell line NCI-H295R (AID 1963990); further: nearly all actives have a fitted effect of over 60% in size;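 on activity change, negative = viability loss: 0% = DMSO only wells and -100% = full killing with cytotoxic reference compound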
Conditions: CellTiter-Glo ATP luminescence, 48 h; series mostly up to 46.1 µM; activity change, negative = viability loss: at the top concentration
Procedure, shortened: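 IC50 and maximal efficacy derive from four-parameter logistic modelling of titration curves, with reads scaled between DMSO-only wells (0%) and doxorubicin hydrochloride (100% inhibition). Compounds spanned up to 46 uM over 48 h.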

| Structure (SMILES) | Potency | activity change, negative = viability loss |
| --- | --- | --- |
| CS(=O)(=O)N1CCC(NC(=O)c2[nH]ncc2NC(=O)c2c(Cl)cccc2Cl)CC1 | 11.2 µM (active) |  |
| Cc1cnc(NS(=O)(=O)c2ccc(N)cc2)nc1 |  | -8.44% |
| CN(C)C(N)=NC(=N)N |  | -8.95% |
